# ± gives the standard deviation.
# T1: HaloTag-ATRX ADD domain (163-292)
# T1 chain: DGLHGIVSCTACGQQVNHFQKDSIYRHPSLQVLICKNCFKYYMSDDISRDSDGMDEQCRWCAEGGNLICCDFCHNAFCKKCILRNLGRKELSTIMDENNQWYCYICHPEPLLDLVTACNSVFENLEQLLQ
# B1: H2A 1-13 S G R G Kac Q G G K A R A K (peptide)
# chain: SGRGKQGGKARAK
# B2: H2A 1-13 Sph G R G K Q G G Kac A R A K (peptide)
# chain: SGRGKQGGKARAK
# B3: H2A 1-13 Sph G Rme2s G K Q G G K A R A K (peptide)
# chain: SGRGKQGGKARAK
# B4: H2A 1-13 S G R G Kac Q G G Kac A R A K (peptide)
# chain: SGRGKQGGKARAK
# B5: H2A 1-13 S G Rme2s G Kac Q G G K A R A K (peptide)
# chain: SGRGKQGGKARAK
# B6: H2A 1-13 S G R G K Q G G Kac A R A K (peptide)
# chain: SGRGKQGGKARAK
# B7: H2A 1-13 S G Rcit G Kac Q G G K A R A K (peptide)
# chain: SGRGKQGGKARAK
# B8: H2A 1-13 S G Rme2a G Kac Q G G K A R A K (peptide)
# chain: SGRGKQGGKARAK
# B9: H2A 1-13 Sph G Rme2a G K Q G G K A R A K (peptide)
# chain: SGRGKQGGKARAK
# B10: H2A 1-13 Sph G R G Kac Q G G Kac A R A K (peptide)
# chain: SGRGKQGGKARAK
# What was measured:
# Assay in all cases: peptide microarray binding signal (635 nm), min-max normalized on array (fraction of array maximum); higher = stronger binding
# Conditions in all cases: peptide region: H2A 1-13
# [1] = biological target: T1, HaloTag-ATRX ADD domain (163-292)
# Procedure: (§1)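 Histone 13-mer peptides were synthesized as cellulose conjugates with a C-terminal 20-atom PEG linker and printed in triplicate on nitrocellulose. The sequence given is the unmodified backbone; PTMs (Kme1/2/3, Kac, Sph/Tph, Rme/Rme2a/Rme2s, Rcit) are listed in the label and the 'peptide modifications' condition. Slides were probed at 4 °C for 1 h with biotin-labelled (HQ)5-HaloTag reader fusions (ATRX-ADD, ING2-PHD) then streptavidin-Alexa647, or with rabbit histone antibodies then anti-rabbit Alexa647. The mean 635 nm signal of the triplicate spots was scaled 0-1 between the lowest and highest values on each array.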
# [2] = biological target: HaloTag-ING2 PHD (mouse Ing2 200-280)
# Procedure: as §1
# [3] = biological target: anti-H3K4me3 antibody ab8580
# Procedure: as §1
# [4] = biological target: anti-H3K9me3 antibody ab8898
# Procedure: as §1
# [5] = peptide modifications: H2AK5ac, binder concentration: 1:2,000 dilution
# [6] = peptide modifications: H2AK5ac, binder concentration: 1:10,000 dilution
# [7] = peptide modifications: H2AS1ph H2AK9ac, binder concentration: 1:2,000 dilution
# [8] = peptide modifications: H2AS1ph H2AR3me2s, binder concentration: 1:2,000 dilution
# [9] = peptide modifications: H2AS1ph H2AR3me2s, binder concentration: 1:10,000 dilution
# [10] = peptide modifications: H2AK5ac H2AK9ac, binder concentration: 1:2,000 dilution
# [11] = peptide modifications: H2AK5ac H2AK9ac, binder concentration: 1:10,000 dilution
# [12] = peptide modifications: H2AR3me2s H2AK5ac, binder concentration: 1:2,000 dilution
# [13] = peptide modifications: H2AR3me2s H2AK5ac, binder concentration: 1:10,000 dilution
# [14] = peptide modifications: H2AK9ac, binder concentration: 1:2,000 dilution
# [15] = peptide modifications: H2AK9ac, binder concentration: 1:10,000 dilution
# [16] = peptide modifications: H2AR3cit H2AK5ac, binder concentration: 1:2,000 dilution
# [17] = peptide modifications: H2AR3cit H2AK5ac, binder concentration: 1:10,000 dilution
# [18] = peptide modifications: H2AR3me2a H2AK5ac, binder concentration: 1:2,000 dilution
# [19] = peptide modifications: H2AR3me2a H2AK5ac, binder concentration: 1:10,000 dilution
# [20] = peptide modifications: H2AS1ph H2AR3me2a, binder concentration: 1:2,000 dilution
# [21] = peptide modifications: H2AS1ph H2AR3me2a, binder concentration: 1:10,000 dilution
# [22] = peptide modifications: H2AS1ph H2AK5ac H2AK9ac, binder concentration: 1:2,000 dilution
# [23] = peptide modifications: H2AS1ph H2AK5ac H2AK9ac, binder concentration: 1:10,000 dilution
binder,measurement,setting,value
B1,peptide microarray binding signal,"[1]; peptide modifications: H2AK5ac, binder concentration: 50 nM",0.00288 ± 4.3e-05
same,peptide microarray binding signal,"[1]; peptide modifications: H2AK5ac, binder concentration: 500 nM",0.0061 ± 0.00049
same,peptide microarray binding signal,"[2]; peptide modifications: H2AK5ac, binder concentration: 10 nM",0.00239 ± 2.4e-05
same,peptide microarray binding signal,"[2]; peptide modifications: H2AK5ac, binder concentration: 100 nM",0.005528 ± 4.3e-05
same,peptide microarray binding signal,[3]; [5],0.000378 ± 1e-05
same,peptide microarray binding signal,[3]; [6],0.000399
same,peptide microarray binding signal,[4]; [5],0.000227 ± 4.1e-06
same,peptide microarray binding signal,[4]; [6],0.000577 ± 6.2e-06
B2,peptide microarray binding signal,"[1]; peptide modifications: H2AS1ph H2AK9ac, binder concentration: 500 nM",0.005476 ± 3.5e-05
same,peptide microarray binding signal,"[2]; peptide modifications: H2AS1ph H2AK9ac, binder concentration: 100 nM",0.00354 ± 0.00045
same,peptide microarray binding signal,[3]; [7],0.000208 ± 2.2e-06
same,peptide microarray binding signal,[4]; [7],0.000121 ± 1.3e-06
B3,peptide microarray binding signal,"[1]; peptide modifications: H2AS1ph H2AR3me2s, binder concentration: 50 nM",0.00357 ± 5.8e-05
same,peptide microarray binding signal,"[1]; peptide modifications: H2AS1ph H2AR3me2s, binder concentration: 500 nM",0.00752 ± 0.00025
same,peptide microarray binding signal,"[2]; peptide modifications: H2AS1ph H2AR3me2s, binder concentration: 10 nM",0.00257 ± 5e-05
same,peptide microarray binding signal,"[2]; peptide modifications: H2AS1ph H2AR3me2s, binder concentration: 100 nM",0.00482 ± 0.0003
same,peptide microarray binding signal,[3]; [8],0.000378 ± 3.9e-06
same,peptide microarray binding signal,[3]; [9],0.000571
same,peptide microarray binding signal,[4]; [8],0.000317 ± 9.6e-06
same,peptide microarray binding signal,[4]; [9],0.000577 ± 6.2e-06
B4,peptide microarray binding signal,"[1]; peptide modifications: H2AK5ac H2AK9ac, binder concentration: 50 nM",0.00382 ± 4.6e-05
same,peptide microarray binding signal,"[1]; peptide modifications: H2AK5ac H2AK9ac, binder concentration: 500 nM",0.00743 ± 0.00068
same,peptide microarray binding signal,"[2]; peptide modifications: H2AK5ac H2AK9ac, binder concentration: 10 nM",0.00281 ± 0.00011
same,peptide microarray binding signal,"[2]; peptide modifications: H2AK5ac H2AK9ac, binder concentration: 100 nM",0.00815 ± 0.00019
same,peptide microarray binding signal,[3]; [10],0.00109 ± 0.00019
same,peptide microarray binding signal,[3]; [11],0.000571
same,peptide microarray binding signal,[4]; [10],0.000227 ± 4.1e-06
same,peptide microarray binding signal,[4]; [11],0.000519 ± 5.6e-06
B5,peptide microarray binding signal,"[1]; peptide modifications: H2AR3me2s H2AK5ac, binder concentration: 50 nM",0.00458 ± 0.00026
same,peptide microarray binding signal,"[1]; peptide modifications: H2AR3me2s H2AK5ac, binder concentration: 500 nM",0.00562 ± 0.00037
same,peptide microarray binding signal,"[2]; peptide modifications: H2AR3me2s H2AK5ac, binder concentration: 10 nM",0.00603 ± 0.00016
same,peptide microarray binding signal,"[2]; peptide modifications: H2AR3me2s H2AK5ac, binder concentration: 100 nM",0.00461 ± 7.6e-05
same,peptide microarray binding signal,[3]; [12],0.000736
same,peptide microarray binding signal,[3]; [13],0.0012 ± 1.2e-05
same,peptide microarray binding signal,[4]; [12],0.000589 ± 9.4e-06
same,peptide microarray binding signal,[4]; [13],0.00179 ± 6.1e-05
B6,peptide microarray binding signal,"[1]; peptide modifications: H2AK9ac, binder concentration: 50 nM",0.00348 ± 0.0001
same,peptide microarray binding signal,"[1]; peptide modifications: H2AK9ac, binder concentration: 500 nM",0.00619 ± 0.00024
same,peptide microarray binding signal,"[2]; peptide modifications: H2AK9ac, binder concentration: 10 nM",0.00251 ± 0.00014
same,peptide microarray binding signal,"[2]; peptide modifications: H2AK9ac, binder concentration: 100 nM",0.00638 ± 0.00045
same,peptide microarray binding signal,[3]; [14],0.000547 ± 2.3e-05
same,peptide microarray binding signal,[3]; [15],0.000399
same,peptide microarray binding signal,[4]; [14],0.000227
same,peptide microarray binding signal,[4]; [15],0.00075 ± 1.6e-05
B7,peptide microarray binding signal,"[1]; peptide modifications: H2AR3cit H2AK5ac, binder concentration: 50 nM",0.00389 ± 0.00015
same,peptide microarray binding signal,"[1]; peptide modifications: H2AR3cit H2AK5ac, binder concentration: 500 nM",0.00481 ± 0.00026
same,peptide microarray binding signal,"[2]; peptide modifications: H2AR3cit H2AK5ac, binder concentration: 10 nM",0.00519 ± 0.00013
same,peptide microarray binding signal,"[2]; peptide modifications: H2AR3cit H2AK5ac, binder concentration: 100 nM",0.00567 ± 0.00026
same,peptide microarray binding signal,[3]; [16],0.001 ± 3.7e-05
same,peptide microarray binding signal,[3]; [17],0.0016
same,peptide microarray binding signal,[4]; [16],0.000634 ± 9.9e-06
same,peptide microarray binding signal,[4]; [17],0.0015 ± 4.4e-05
B8,peptide microarray binding signal,"[1]; peptide modifications: H2AR3me2a H2AK5ac, binder concentration: 50 nM",0.00354 ± 0.00011
same,peptide microarray binding signal,"[1]; peptide modifications: H2AR3me2a H2AK5ac, binder concentration: 500 nM",0.00657 ± 0.00029
same,peptide microarray binding signal,"[2]; peptide modifications: H2AR3me2a H2AK5ac, binder concentration: 10 nM",0.00352 ± 5e-05
same,peptide microarray binding signal,"[2]; peptide modifications: H2AR3me2a H2AK5ac, binder concentration: 100 nM",0.00454 ± 0.00022
same,peptide microarray binding signal,[3]; [18],0.0005474 ± 5.3e-06
same,peptide microarray binding signal,[3]; [19],0.00137 ± 1.3e-05
same,peptide microarray binding signal,[4]; [18],0.000468 ± 9e-06
same,peptide microarray binding signal,[4]; [19],0.00104 ± 1.1e-05
B9,peptide microarray binding signal,"[1]; peptide modifications: H2AS1ph H2AR3me2a, binder concentration: 50 nM",0.00235 ± 9e-05
same,peptide microarray binding signal,"[1]; peptide modifications: H2AS1ph H2AR3me2a, binder concentration: 500 nM",0.00381 ± 0.00015
same,peptide microarray binding signal,"[2]; peptide modifications: H2AS1ph H2AR3me2a, binder concentration: 10 nM",0.003223 ± 1.8e-05
same,peptide microarray binding signal,"[2]; peptide modifications: H2AS1ph H2AR3me2a, binder concentration: 100 nM",0.00206 ± 4.1e-05
same,peptide microarray binding signal,[3]; [20],0.000472 ± 1.2e-05
same,peptide microarray binding signal,[3]; [21],0.000685 ± 7.2e-06
same,peptide microarray binding signal,[4]; [20],0.000332 ± 3.4e-06
same,peptide microarray binding signal,[4]; [21],0.000577 ± 6.2e-06
B10,peptide microarray binding signal,"[1]; peptide modifications: H2AS1ph H2AK5ac H2AK9ac, binder concentration: 50 nM",0.00408 ± 0.00018
same,peptide microarray binding signal,"[1]; peptide modifications: H2AS1ph H2AK5ac H2AK9ac, binder concentration: 500 nM",0.00738 ± 0.00011
same,peptide microarray binding signal,"[2]; peptide modifications: H2AS1ph H2AK5ac H2AK9ac, binder concentration: 10 nM",0.00257 ± 5e-05
same,peptide microarray binding signal,"[2]; peptide modifications: H2AS1ph H2AK5ac H2AK9ac, binder concentration: 100 nM",0.00687 ± 0.00064
same,peptide microarray binding signal,[3]; [22],0.000321 ± 6.7e-06
same,peptide microarray binding signal,[3]; [23],0.000399
same,peptide microarray binding signal,[4]; [22],0.000272 ± 4.9e-06
same,peptide microarray binding signal,[4]; [23],0.000577 ± 6.2e-06

# Reference: the supplement of paper PMC4022240
